# The campaign covered roughly 7,900 compounds. About 400 (5.1%) showed an effect of 50% or more. The full list was thinned out, with strong results kept by preference.
# Molecular target: Parkinson's disease protein 7 (PARK7/DJ1) (human, UniProt Q99497)
# Test: primary screen, percent inhibition; read as competition with a fluorescent probe by fluorescence polarization; higher = more effect of the substance
# Details: 100 µM
# In short: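 Covalent fragments at 100 μM final were incubated 2 h with 0.2 μM PARK7, then 20 nM probe JYQ-107 added for a further 2 h. Fluorescence polarization read at 480/520 nm; relative FP loss versus reference controls gave remaining enzyme activity.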
# Chain of Parkinson's disease protein 7 (PARK7/DJ1) (Q99497 whole entry, looked up): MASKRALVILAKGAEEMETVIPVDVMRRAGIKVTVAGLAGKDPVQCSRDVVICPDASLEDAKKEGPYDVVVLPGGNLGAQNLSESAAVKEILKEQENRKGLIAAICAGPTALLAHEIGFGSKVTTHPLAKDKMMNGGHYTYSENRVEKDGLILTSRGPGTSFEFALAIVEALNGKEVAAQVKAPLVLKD
row,Structure (SMILES),Inhibition %
1,C=CC(=O)Nc1ccc(Cl)cc1,5.59%
2,C=CC(=O)N1CCC(NC(C)=O)(c2nc(C)cs2)C1 (stereo not shown),5.8%
3,CCOc1ccc(S(=O)(=O)n2nc(C)cc2C)cc1C,7.03%
4,CCOc1cc(C)c(C)cc1S(=O)(=O)n1ccnc1C,2.71%
5,O=C(CCl)NCc1ccc(N2CCOCC2)nc1,15.2%
6,O=C(O)Cc1ccc(NC(=O)CCl)cc1,43.8%
7,O=S(=O)(F)c1cccnc1,17.7%
8,CS(=O)(=O)Nc1ccc(B(O)O)cc1,9.91%
9,Cc1csc(CC(=O)NNC(=O)CCl)n1.Cl,0.415%
10,Cc1ccc(C)c(C(=O)Cn2cnc(C#N)n2)c1,-2.83%
11,Cn1cc(C(C)(C)C(=O)Nc2cccc(S(=O)(=O)F)c2)cn1,88.2%
12,N#Cc1n[nH]c2ccccc12,5.12%
13,C=CC(=O)NCc1c(C)noc1C,13.4%
14,CN1C(=O)CCc2cc(C(=O)CCl)ccc21,19.5%
15,COc1ccc(S(=O)(=O)F)cc1O,54%
16,C=CCOc1ccc(Cl)c(C#N)n1,4.33%
17,O=C(NCCc1ccc(F)cc1)n1ccnc1,12.7%
18,Cc1ccc(C=C(C#N)S(C)(=O)=O)s1,6.48%
19,Cc1cccc2c(=O)[nH]c(C(Cl)=Cc3ccnn3C)nc12,6.42%
20,O=C(CCCl)Nc1cccc(F)c1,5.31%
21,COc1cc(NC(=O)CCl)c(Cl)cc1C(=O)O,13.3%
22,CCc1ccc(B2OC(C)(C)C(C)(C)O2)n1C(=O)OC(C)(C)C,5.89%
23,C=CC(=O)N(Cc1nc(-c2cccnc2)no1)C(C)C,22.6%
24,Cc1nn(C)c(Cl)c1Cn1c(-c2ccccc2)noc1=O,3.8%
25,OB(O)c1ccc(OCc2ccc(Cl)cc2)cc1,-0.814%
26,CC(C)C(=O)Nc1ccc(C(=O)CCl)cc1,2.39%

row,Structure (SMILES),Inhibition %
1,C=CC(=O)N1CCC(c2ncno2)CC1,9.72%
2,N#Cc1ccc(NCC2CCN(CC(F)(F)F)C2)cn1 (stereo not shown),5.73%
3,COc1cc(OC)c(OC)cc1CS,63.9%
4,Cc1noc(C)c1CCn1ccnc1C#N,0.0226%
5,O=C1OCCC1Sc1nnc(-c2ccncc2)o1 (stereo not shown),6.02%
6,C=CC(=O)Nc1ccc2c(c1)CCCO2,7.61%
7,CCn1cc(S(=O)(=O)Oc2cccc(F)c2)nc1C,3.67%
8,CC(=O)c1oc2ccccc2c1NC(=O)CCl,9.9%
9,CC1(C)OB(c2ccc(N)nc2)OC1(C)C,9.29%
10,C=CC(=O)N1CCN(CC(C)C)C(=O)C1C (stereo not shown),0.151%
11,COc1ccc(CNC(=O)n2ccnc2)cc1OC,6.72%
12,O=C1OCCC1N1CCOC(c2nccs2)C1 (stereo not shown),13.9%
13,O=C(CCc1ccc(S(=O)(=O)F)cc1)N1CCCCC1,12.4%
14,COc1cc(C(=O)O)ccc1S(=O)(=O)F,31.2%
15,C=CC(=O)NC(c1ccco1)C(C)(C)C (stereo not shown),7.05%
16,NC(=O)c1cc(-c2ccccc2)sc1NC(=O)CCl,79.3%
17,CN(Cc1ccc(-c2ccc(Cl)cc2)o1)C(=O)CCl,79.2%
18,Cl.NCCN1C(=O)CSC1=O,75.6%
19,CC1CC1C(=O)N1CCCC(CS(=O)(=O)F)C1 (stereo not shown),71.5%
20,O=C(CCl)Nc1ccc(C(=O)O)cc1,25.9%
21,OC1(C2CO2)CCCC1 (stereo not shown),3.59%
22,C=CC(=O)N1CCOCC1c1cccn1C (stereo not shown),7.42%
23,CS(=O)(=O)NCCc1ccc(C(=O)CCl)cc1,82.8%
24,CN(Cc1ccccc1)C(=O)C=CC(=O)O,23.5%
25,O=C(CCl)C1CCCCO1 (stereo not shown),94.5%
26,CC1(C)OB(c2ccc3ccoc3c2)OC1(C)C,9.89%

row,Structure (SMILES),Inhibition %
1,CN(c1ccn(C)n1)S(=O)(=O)c1ccccc1S(=O)(=O)F,97.9%
2,C=CC(=O)NC1C2CCOC2C12CCCC2 (stereo not shown),5.2%
3,N#CSc1ccc(NC(=O)CCl)c(Cl)c1,55.8%
4,O=C(CCl)N1CCCc2ccccc21,69.2%
5,Cc1cnc(S(=O)(=O)F)nc1,33.7%
6,C=CC(=O)N1CCCN(CC2CCCO2)CC1 (stereo not shown),13.1%
7,NC(=O)C1CCCN(C(=O)CCl)C1 (stereo not shown),35.5%
8,C=CC(=O)N1Cc2ccccc2OC(C)(C)C1,13.6%
9,C=C(Cl)CSc1nc(N)cc(N)n1,18.5%
10,C=CC(=O)N1CCOCC(C)C1 (stereo not shown),6.12%
11,CSC1(CNc2cccc(C#N)n2)CCC1,11.9%
12,N#CCCN(C(=O)CCl)c1cccc(Cl)c1,29.3%
13,C=CC(=O)N1CCCC2(CCCOC2)C1 (stereo not shown),11.3%
14,C=CC(=O)Nc1ccc(=O)n(C)c1,54.1%
15,Cc1ccc(N)cc1B1OC(C)(C)C(C)(C)O1,14.1%
16,Cc1cc2ncn(CC3CO3)c2cc1C (stereo not shown),20.8%
17,O=C(CCl)NCC#Cc1ccccc1,1.08%
18,Clc1ccccc1COCC1CO1 (stereo not shown),9.97%
19,COc1cc2c(B3OC(C)(C)C(C)(C)O3)cn(C)c2cn1,6.59%
20,CN(c1ccc(C(=O)CCl)cc1)S(C)(=O)=O,94.3%
21,CS(=O)(=O)c1ccc(C(=O)CCl)cc1,87.3%
22,C=CC(=O)NCc1ccc(C)s1,1.04%
23,O=C1OCCC1Sc1ncnc2sccc12 (stereo not shown),6.21%
24,O=C(CCl)NCC1CCCO1 (stereo not shown),5.15%
25,CCOc1cc(S(=O)(=O)n2ccc(C)n2)ccc1Cl,2.71%
26,O=C(O)C1CC(O)CN1C(=O)C=Cc1ccc(F)cc1 (stereo not shown),2.28%

row,Structure (SMILES),Inhibition %
1,COc1cccc(CS)c1,15.4%
2,c1ccc(OCC2CO2)cc1 (stereo not shown),9.6%
3,C=CC(=O)N1CCC[C@@H]2O[C@H](c3ccccc3)C[C@@H]21 (racemic),5.3%
4,CN(Cc1ccc2c(c1)OCCO2)C(=O)CCl,91.9%
5,O=C(Nc1cccc(S(=O)(=O)F)c1)C1CCCC1,99.8%
6,N#Cc1cc(N)c2ccccc2n1,10.9%
7,O=C1COc2ccc(C(=O)CCl)cc2N1,8.16%
8,N#Cc1nc(-c2ccco2)oc1N1CCNCC1,9.97%
9,O=S(=O)(F)CCn1nnc(-c2ccccc2)n1,35.7%
10,Cn1c(S)nc2ccccc2c1=O,3.7%
11,O=C(CCl)N(Cc1ccccc1)c1ccccc1,10.7%
12,COc1ccc(C(C)(C)C)cc1NC(=O)CCl,10.8%
13,O=C(CCl)c1ccc2c(c1)COC2,72.7%
14,OB(O)c1ccc(OCC2CCCCO2)cc1 (stereo not shown),27.9%
15,Cc1cc(C#N)nc(NC2CCCCCC2)n1,2.75%
16,O=Cc1cccc(C(=O)O)c1O,24.2%
17,O=C1SCCN1CN1CCC(c2ccccc2)CC1,11.7%
18,O=C(CCl)Nc1cccc2cccc(C(=O)O)c12,11.2%
19,C=CC(=O)N1CCN(CCc2ccc(F)cc2)CC1,8.07%
20,O=C(O)Cc1ccc(S(=O)(=O)F)cc1,89.7%
21,O=C(CCl)Nc1ccc(N2CCCC2)cc1,7.34%
22,C=CC(=O)N1C2CCC1CC(CC(F)F)C2 (stereo not shown),6.6%
23,C=CC(=O)NCc1cnn2ccccc12,19.8%
24,C=CC(=O)Nc1nc(COC)cs1,8.35%
25,C=CC(=O)N1CCC(CCC#N)CC1,8.36%
26,CNC(=O)CNS(=O)(=O)C=Cc1ccccc1,6.07%

row,Structure (SMILES),Inhibition %
1,N#CC(=Cc1ccc(-c2ccc(Cl)cc2Cl)o1)C(N)=O,3.17%
2,Cc1conc1NS(=O)(=O)c1ccc(S(=O)(=O)F)cc1,27%
3,C=CC(=O)N1CCOc2c(F)ccc(F)c21,9%
4,O=C(O)C(S)c1ccccc1 (stereo not shown),89.9%
5,O=C1OCCC1N1C(=O)c2ccccc2S1(=O)=O (stereo not shown),6.02%
6,N#Cc1ccc(NS(=O)(=O)C=Cc2ccccc2)cc1,10.5%
7,CCN(C(=O)CCl)C(C)c1ccc(F)cc1 (stereo not shown),9.9%
8,O=C(CCl)N1CCC(C(=O)N2CCCCC2)CC1,18.3%
9,C=CC(=O)N1CCC(OC)C(C)C1 (stereo not shown),4.37%
10,Cn1c(=O)c2c(nc(Cl)n2CCS(=O)(=O)F)n(C)c1=O,3.18%
11,C=CC(=O)NCC1=CCOCC1,6.41%
12,COc1ncc(S(=O)(=O)F)cn1,31.2%
13,CC1(C)OB(c2cnc3ccnn3c2)OC1(C)C,5.87%
14,N#Cc1ncn(CCC(=O)NCc2ccc(F)cc2)n1,7.22%
15,O=c1[nH]c(-c2ccc(S(=O)(=O)F)cc2)nc2ccccc12,13%
16,O=C(O)c1csc(C(=O)CCl)c1,102%
17,CC1CC1C(=O)N1CC(CS(=O)(=O)F)C1 (stereo not shown),16.8%
18,N#Cc1ncn(CCOc2ccccc2Cl)n1,8.15%
19,C=CC(=O)NC1(c2ccc(C(F)(F)F)cc2)CC1,6.09%
20,O=c1c2ccccc2ccn1CCS(=O)(=O)F,95.1%
21,Cc1oc(C(N)=O)cc1C(=O)CCl,30.9%
22,O=C(CCl)N1CCN(C(=O)C2CC2)CC1,56.1%
23,CC1(C)OB(c2ccc(N)c(F)c2)OC1(C)C,1.59%
